Experimental data from PubChem BioAssay (NCATS).
Records with an inconclusive call do not appear. Activity calls are given as the source filed them. Calls follow the shape of the dose curve; as a rule, active = well fitted cell-killing curve with a large enough effect; inconclusive = small, poorly fitted or top-dose-only effect; inactive = flat fitted curve, though single readings scatter.

Experiment: qHTS of pediatric cancer cell lines to identify multiple opportunities for drug repurposing: Primary screen for RD cells (AID 1347104); also: nearly all actives have a fitted effect of over 55% in size
Conditions: RD rhabdomyosarcoma viability, CellTiter-Glo luminescence, 48 h; series mostly up to 46 µM; activity change, negative = cytotoxic: at the top concentration
Description: Drug repurposing or repositioning has been offered as a strategy for drug development in oncology programs. This approach has special potential for childhood cancers and other rare or orphan diseases, where the expected return on new drug development has been a disincentive to pharmaceuticals. […] In this project we exploit the poly-pharmacology of drugs to discover new indications via phenotypic screening of a panel of 19 well-characterized cell lines derived from solid tumors seen in children and adolescents. The goal is to identify approved drugs with previously unrecognized anticancer properties that has the potential to reveal new mechanisms and biological processes involved in carcinogenesis or drug resistance. We employed a titration-based paradigm (quantitative high-throughput screening or qHTS), where all compounds were tested at multiple concentrations for their effect on cell viability. Concentration-response curves (CRCs) were derived directly from the primary screen, and both potency and efficacy values were used to identify compounds with robust bioactivity profiles. We screened the NIH Chemical Genomics Center (NCGC) Pharmaceutical Collection (NPC) and Mechanism Interrogation Plate (MIPE) small molecule collections of approved and investigational compounds against these cell lines; and measured metabolically active cells after 48 hours of compound treatment as a proxy for cell viability. […] Assay Submitter: Nathalia J. Martinez, National Center for Advancing Translational Sciences, National Institutes of Health, Rockville, MD, USA; email: natalia.martinez@nih.gov Shen, M et al. Quantitative high-throughput phenotypic screening of pediatric cancer cell lines identifies multiple opportunities for drug repurposing. Oncotarget 2017 Dec 19;9(4):4758-4772. PMID 29435139.
The cells were obtained from University of North Carolina (UNC), Pediatric Preclinical Testing Program (PPT), and Coriell Institute (CI). qHTS cell viability assay: Cells were assayed in growth media at a density of 500-1,000 cells/well. Five microliters of cells were dispensed into 1,536-well, white, solid-bottom, TC-treated plates (Greiner Bio One) using a multidrop dispenser and incubated at 37 degrees C, 5% CO2, under a humidified atmosphere for 5 hours. Twenty-three nanoliters of compounds and controls (neutral control DMSO or positive control bortezomib at final concentration of 2.3 µM) were subsequently transferred by Kalypsys pintool. For primary screens, the MIPE collection was tested at 11-point dilutions (final concentrations range from 0.78 nM to 46 µM) and the NPC collection at 8-point dilutions (final concentrations range from 0.59 nM to 46 µM). Compounds tested in follow-up screens were assayed at 11-point dilutions. Cells were incubated for 48 hours, followed by addition of 3 µL of CellTiter-Glo (Promega). After a 15 min incubation at room temperature, samples were analyzed for luminescence intensity using a ViewLux High-throughput CCD imager equipped with clear filters.
Potency is read from the fitted curve at half-maximal effect.

SMILES | Potency | activity change, negative = cytotoxic
COc1cc(C)c(Sc2cnc(NC(=O)c3ccc(CNC(C)C(C)C)cc3)s2)cc1C(=O)N1CCN(C(C)=O)CC1 (stereo not given) | 14.8 µM (active) | 
O=C(C=Cc1c(C(=O)O)[nH]c2cc(Cl)cc(Cl)c12)Nc1ccccc1 |  | 3.25% (inactive)
O=C(NC1CCNCC1)c1[nH]ncc1NC(=O)c1c(Cl)cccc1Cl | 0.332 µM (active) | 
c1cc(-c2cnn3cc(-c4ccc(OCCN5CCCCC5)cc4)cnc23)ccn1 | 18.7 µM (active) | 
Cc1nc2ccc(CN(C)c3ccc(C(=O)N[C@@H](CCC(=O)O)C(=O)O)s3)cc2c(=O)[nH]1 |  | -22.5% (inactive)
CN(C)Cc1c(C(=O)NCCOc2ccc(C(=O)NO)cc2)oc2ccccc12 | 1.87 µM (active) | 
c1nc2nc(Nc3ccc(N4CCOCC4)cc3)nc(NC3CCCCC3)c2[nH]1 | 13.2 µM (active) | 
COC(=O)[C@]12CCC(C)(C)C[C@@H]1[C@@H]1C(=O)C=C3[C@@]4(C)C=C(C#N)C(=O)C(C)(C)[C@@H]4CC[C@@]3(C)[C@]1(C)CC2 | 0.526 µM (active) | 
O=C(Nc1cn[nH]c1-c1nc2ccc(CN3CCOCC3)cc2[nH]1)NC1CC1 | 5.9 µM (active) | 
C1Cc2[nH]nc(-c3nn[nH]n3)c2C1 |  | 7.61% (inactive)
Cc1cc(Nc2cc(N3CCN(C)CC3)nc(Sc3ccc(NC(=O)C4CC4)cc3)n2)n[nH]1 | 18.7 µM (active) | 
O=C(O)c1ccc2cc(-c3ccc(O)c(C45CC6CC(CC(C6)C4)C5)c3)ccc2c1 | 5.26 µM (active) | 
C=CCn1c(=O)c2cnc(Nc3ccc(N4CCN(C)CC4)cc3)nc2n1-c1cccc(C(C)(C)O)n1 | 0.418 µM (active) | 
CC(C)CC(=O)Nc1n[nH]c2c1CN(C(=O)C1CCN(C)CC1)C2(C)C | 2.35 µM (active) | 
COc1ccc(OC)c(-c2nnc3ccc(-c4ccc(OC)c(O[C@@H]5CCOC5)c4)nn23)c1 | 16.6 µM (active) | 
Cc1ccc(S(=O)(=O)Nc2cc(Cl)ccc2C(=O)Nc2nc(-c3ccccc3)cs2)cc1 | 10.5 µM (active) | 
Cn1c2cc(S(C)=O)sc2c2cnn(Cc3cccc(N)c3)c(=O)c21 (stereo not given) |  | -2.92% (inactive)
COc1cc(-c2nn(C3CCC(N4CCN(C(C)=O)CC4)CC3)c3ncnc(N)c23)ccc1NC(=O)c1cc2ccccc2n1C (stereo not given) | 0.662 µM (active) | 
CCn1nnc2c(N3CCOCC3)nc(-c3ccc(NC(=O)Nc4ccc(C(=O)N5CCN(C)CC5)cc4)cc3)nc21 | 0.0264 µM (active) | 
CC(NCc1ccc2c(c1)nc(NC(=O)c1ccc(-c3cn[nH]c3)s1)n2CC(C)(C)O)C(C)(C)C (stereo not given) | 1.05 µM (active) | 

SMILES | Potency | activity change, negative = cytotoxic
Cn1c(CNc2ccc(C(=N)N)cc2)nc2cc(C(=O)N(CCC(=O)O)c3ccccn3)ccc21 |  | -7.16% [at 16.1 µM] (inactive)
OCCCNc1cc(-c2ccnc(Nc3cccc(Cl)c3)n2)ccn1 | 0.235 µM (active) | 
O=C(O)C1(Cc2cccc(Nc3nccs3)n2)CCC(Oc2cccc(Cl)c2F)CC1 (stereo not given) |  | -11.7% (inactive)
Cc1nc(N)ncc1-c1nc(N2CCOCC2)c2sc(C(C)(C)O)cc2n1 | 1.48 µM (active) | 
COc1cc2c(cc1-c1c(C)noc1C)ncc1[nH]c(=O)n([C@H](C)c3ccccn3)c12 | 4.69 µM (active) | 
CNC(=O)c1ccc(N2C(=S)N(c3cnc(C#N)c(C(F)(F)F)c3)C(=O)C23CCC3)cc1F | 5.9 µM (active) | 
CC1=C(CO)C(=O)O[C@@H]([C@@H](C)[C@H]2CC[C@H]3[C@@H]4C[C@H]5O[C@]56[C@@H](O)C=CC(=O)[C@]6(C)[C@@H]4CC[C@]23C)C1 | 0.418 µM (active) | 
C[C@@H](Oc1cc(-c2cnn(C3CCNCC3)c2)cnc1N)c1c(Cl)ccc(F)c1Cl | 16.6 µM (active) | 
CC(C)Nc1cc(C(F)(F)F)cc2nc(NC(=O)c3cccnc3)nn12 |  | -3.9% (inactive)
O=C(c1ccc(Nc2nccc(-c3cc4ccccc4s3)n2)cc1)N1CCC(N2CCCC2)CC1 | 10.5 µM (active) | 
CN1CC[C@@H](c2c(O)cc(O)c3c(=O)cc(-c4ccccc4Cl)oc23)[C@@H](O)C1 | 0.235 µM (active) | 
O=C(CCCCCCC(=O)Nc1ccc([C@H]2O[C@@H](CSc3nc(-c4ccccc4)c(-c4ccccc4)o3)C[C@@H](c3ccc(CO)cc3)O2)cc1)NO | 16.6 µM (active) | 
O=C(O)CCCc1c[nH]c2ccccc12 |  | -10.7% (inactive)
O=C(Nc1nc2cccc(-c3ccc(CN4CCS(=O)(=O)CC4)cc3)n2n1)C1CC1 | 18.7 µM (active) | 
CCOC(=O)C1=C(C)NC2=C(C(=O)CC(C)(C)C2)C1c1ccc(-c2ccccc2)cc1 (stereo not given) | 16.6 µM (active) | 
Cc1[nH]c2ccccc2c1CCNCc1ccc(C=CC(=O)NO)cc1 | 0.372 µM (active) | 
CC=C1NC(=O)[C@H]2CSSCCC=C[C@H](CC(=O)N[C@H](C(C)C)C(=O)N2)OC(=O)[C@H](C(C)C)NC1=O | 0.0148 µM (active) | 
COc1ccc(C=Cc2cc(OC)c(OC)c(OC)c2)cc1O |  | -44.9% (inactive)
O=C(NCCCNc1nc(Nc2cccc(NC(=O)N3CCCC3)c2)ncc1I)c1cccs1 | 16.6 µM (active) | 
O=c1[nH]nc(Sc2ncc([N+](=O)[O-])s2)n1-c1ccc2c(c1)OCCO2 | 13.2 µM (active) | 
